Data as given in PubChem BioAssay (NCATS).
Results filed as inconclusive are left out. Unless noted, calls follow the shape of the dose curve; as a rule, active = well fitted curve in either direction with a large enough effect (not every such curve was filed as active); inconclusive = small, poorly fitted or top-dose-only effect, or another doubt; inactive = flat fitted curve, though single readings scatter.

How the values were obtained:
[1] = AP1 Signaling Pathway (AID 357); conditions: ME-180 AP-1-bla reporter, EGF-induced, beta-lactamase ratio, 5 h; at 17.2 µM (top of the series) unless noted;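 also: ME-180 reporter cells stimulated with EGF at its EC50 level; % is scaled to controls: 0 for no effect and ±100 for the full control effect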
Outline: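 Modulation of EGF-driven AP-1 transcription was assessed with a beta-lactamase reporter in ME-180 cells. Compound and EC50 EGF were co-incubated 5 hours at 37 °C before 2.5-hour CCF4 loading at room temperature and dual-emission reading.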

[2] = NFAT Signaling Pathway (AID 444); conditions: Jurkat NFAT-bla M1, carbachol, beta-lactamase ratio, 5 h; at 17.2 µM (top of the series) unless noted;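 also: carbachol stimulus at about its EC50 of 1 µM final; % is scaled to controls: 0 for no effect and ±100 for the full control effect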
Outline: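 Jurkat cells carrying an NFAT-driven β-lactamase reporter and co-transfected muscarinic M1 receptor were treated with compound plus carbachol (1 uM final, an EC50 level) for 5 h at 37 °C. CCF4 loading followed for 1 h at RT; 460/530 nm ratio gave %activity.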

[3] = Stat Signaling Pathway (AID 446); conditions: ME-180 (cervical carcinoma) SIE beta-lactamase reporter, IL-6 stimulated, 5 h; at 17.2 µM (top of the series) unless noted;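 also: ME-180 cervical cancer cells given 40 pM IL-6 alongside compound; SIE-controlled beta-lactamase reporter measured as 460/530 nm FRET emission ratio; % is scaled to controls: 0 for no effect and ±100 for the full control effect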
Outline: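 Normalization used AC90 stimulation (300 pM IL-6) and AC90 inhibition (125 nM pan-JAK inhibitor at 40 pM IL-6). The underlying signal is SIE-driven beta-lactamase in ME-180 cells after 5 h IL-6 exposure with compound.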

[4] = target: Glucocorticoid receptor (Homo sapiens) (UniProt P04150); assay: GR-GFP Redistribution (AID 450;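 active = compounds whose dose series gives a full or clear partial fitted curve of increased nuclear translocation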; also: potency is read from the fitted curve at half-maximal effect)
Glucocorticoid receptor (Homo sapiens), sequence (P04150 whole entry, looked up): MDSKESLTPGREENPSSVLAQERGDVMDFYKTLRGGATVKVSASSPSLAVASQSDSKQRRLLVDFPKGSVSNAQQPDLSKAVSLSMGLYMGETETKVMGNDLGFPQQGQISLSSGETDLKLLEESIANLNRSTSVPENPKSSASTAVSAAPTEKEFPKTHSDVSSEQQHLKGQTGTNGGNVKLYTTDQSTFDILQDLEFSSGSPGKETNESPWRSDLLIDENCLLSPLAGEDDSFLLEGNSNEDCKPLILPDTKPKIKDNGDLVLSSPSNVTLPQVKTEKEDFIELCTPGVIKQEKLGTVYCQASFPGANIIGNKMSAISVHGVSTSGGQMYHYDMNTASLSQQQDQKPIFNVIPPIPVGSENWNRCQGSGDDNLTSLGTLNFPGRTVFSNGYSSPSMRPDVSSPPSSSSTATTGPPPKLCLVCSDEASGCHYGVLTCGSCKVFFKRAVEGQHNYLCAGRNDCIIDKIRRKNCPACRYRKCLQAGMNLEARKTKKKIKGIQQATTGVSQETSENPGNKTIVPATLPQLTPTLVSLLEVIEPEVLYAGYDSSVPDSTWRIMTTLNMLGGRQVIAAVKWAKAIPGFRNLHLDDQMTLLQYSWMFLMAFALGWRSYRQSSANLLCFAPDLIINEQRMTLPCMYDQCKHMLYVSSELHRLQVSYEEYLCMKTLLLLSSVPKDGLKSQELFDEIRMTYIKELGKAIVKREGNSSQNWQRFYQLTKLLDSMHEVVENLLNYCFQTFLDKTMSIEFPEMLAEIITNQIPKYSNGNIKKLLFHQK

Cn1c(=O)c2c(nc(NCCCO)n2Cc2cccc(C(F)(F)F)c2)n(C)c1=O
inactive: activity change, negative = inhibition [1] 8.4% | activity change, negative = inhibition [2] 7.97% | activity, negative = inhibition [3] -3.72% | Potency [4] > 20.6 µM

CN(C)c1ccc(C=NCC2(O)CCOC(C)(C)C2)cc1 (stereo not given)
inactive: activity change, negative = inhibition [1] -0.248% | activity change, negative = inhibition [2] -9.77% | activity, negative = inhibition [3] 8.53% | Potency [4] > 20.6 µM

CC(C)CN1C(=O)c2ccc(C(=O)Nc3ccccn3)cc2C1=O
inactive: activity change, negative = inhibition [1] -5.2% | activity change, negative = inhibition [2] 27.9% | activity, negative = inhibition [3] 4.97% | Potency [4] > 20.6 µM

COc1ccc(-c2oc3ncn4nc(Cc5ccccc5)nc4c3c2-c2ccc(OC)cc2)cc1
inactive: activity change, negative = inhibition [1] -0.634% | activity change, negative = inhibition [2] -13% | activity, negative = inhibition [3] -13.3% | Potency [4] > 20.6 µM

O=C(C1=C(O)C(=O)N(CCCN2CCOCC2)C1c1ccccn1)c1cc2ccccc2o1 (stereo not given)
inactive: activity change, negative = inhibition [1] 0.283% | activity change, negative = inhibition [2] 1.99% | activity, negative = inhibition [3] -5.61% | Potency [4] > 20.6 µM

CCCCC(CCC(=O)Nc1ccc(C(=O)OC)cc1)C(=O)O (stereo not given)
inactive: activity change, negative = inhibition [1] 9.55% | activity change, negative = inhibition [2] 7.48% | activity, negative = inhibition [3] 8.56% | Potency [4] > 20.6 µM

COc1ccccc1N1CCN(C2CCN(C(=O)c3cccs3)CC2)CC1
inactive: activity change, negative = inhibition [1] 4.38% | activity change, negative = inhibition [2] -21.8% | activity, negative = inhibition [3] 19.6% | Potency [4] > 20.6 µM

O=C1C=C(O)CC(c2cccs2)C1 (stereo not given)
inactive: activity change, negative = inhibition [1] -0.0121% | activity change, negative = inhibition [2] -1.83% | activity, negative = inhibition [3] -2.06% | Potency [4] > 20.6 µM

CCN(CC)CCN1C(=O)C(=O)/C(=C(/O)c2ccc(F)cc2)C1c1cccnc1 (stereo not given)
inactive: activity change, negative = inhibition [1] 12.6% | activity change, negative = inhibition [2] 3.02% | activity, negative = inhibition [3] -0.766% | Potency [4] > 20.6 µM

COc1ccc(OC)c(C2/C(=C(\O)c3ccc(OC)c(Cl)c3)C(=O)C(=O)N2CCN(C)C)c1 (stereo not given)
inactive: activity change, negative = inhibition [1] 10.2% | activity change, negative = inhibition [2] 2.23% | activity, negative = inhibition [3] -6.77% | Potency [4] > 20.6 µM

Cc1cc(C)n(C(=O)CNC(=O)c2cccs2)n1
inactive: activity change, negative = inhibition [1] 10.9% | activity change, negative = inhibition [2] 3.15% | activity, negative = inhibition [3] 4.05% | Potency [4] > 20.6 µM

O=C(Nc1ncccc1Cl)c1cccc(F)c1
inactive: activity change, negative = inhibition [1] 2.04% | activity change, negative = inhibition [2] 4.8% | activity, negative = inhibition [3] 8.27% | Potency [4] > 20.6 µM

Oc1ccc2c(c1)C1CCCC1(N1CCOCC1)O2 (stereo not given)
inactive: activity change, negative = inhibition [1] -13.6% | activity change, negative = inhibition [2] 16.1% | activity, negative = inhibition [3] 2.31% | Potency [4] > 20.6 µM

COC(=O)c1sc(NC(C)=O)c(C(=O)OC)c1C
inactive: activity change, negative = inhibition [1] 2.69% | activity change, negative = inhibition [2] 2.63% | activity, negative = inhibition [3] 1.36% | Potency [4] > 20.6 µM

CCCCCCC(=O)N1CCN(c2cc3c(cc2F)c(=O)c(C(=O)O)cn3CC)CC1
inactive: activity change, negative = inhibition [1] -1.28% | activity change, negative = inhibition [2] 7.84% | activity, negative = inhibition [3] 0.48% | Potency [4] > 20.6 µM

CCOC(=O)c1[nH]c2ccccc2c1N=CN(CC)CC
inactive: activity change, negative = inhibition [1] 9.2% | activity change, negative = inhibition [2] -19.2% | activity, negative = inhibition [3] -2.38% | Potency [4] > 20.6 µM

O=c1[nH]c(CN2CCCCC2)nc2c1C1(CCCCC1)Cc1ccccc1-2
inactive: activity change, negative = inhibition [1] 24.9% | activity change, negative = inhibition [2] 4.2% | activity, negative = inhibition [3] -5.46% | Potency [4] > 20.6 µM

CCC(CC)n1[nH]c(=O)cc1N
inactive: activity change, negative = inhibition [1] -9.54% | activity change, negative = inhibition [2] 14.2% | activity, negative = inhibition [3] 2.51% | Potency [4] > 20.6 µM

COc1ccc(C(=O)NCCCCCC(=O)O)cc1OC
inactive: activity change, negative = inhibition [1] 5.18% | activity change, negative = inhibition [2] -3.46% | activity, negative = inhibition [3] 2.88% | Potency [4] > 20.6 µM

COC(=O)c1c(C)[nH]c(C(=O)OCc2ccc(F)cc2)c1C
inactive: activity change, negative = inhibition [1] 14.7% | activity change, negative = inhibition [2] 5.66% | activity, negative = inhibition [3] -8.92% | Potency [4] > 20.6 µM

CSc1nc2sc3c(c2c2nnnn12)CC(C)(C)OC3
inactive: activity change, negative = inhibition [1] -8.22% | activity change, negative = inhibition [2] -19.6% | activity, negative = inhibition [3] 15.4% | Potency [4] > 20.6 µM

O=C(CN1C(=O)c2ccccc2C1=O)OCN1C(=O)c2ccccc2C1=O
inactive: activity change, negative = inhibition [1] 8.86% | activity change, negative = inhibition [2] -11.6% | activity, negative = inhibition [3] 6.85% | Potency [4] > 20.6 µM

COc1ccc(/C(O)=C2\C(=O)C(=O)N(CCN(C)C)C2c2cccc(OC)c2OC)cc1Cl (stereo not given)
inactive: activity change, negative = inhibition [1] -2.56% | activity change, negative = inhibition [2] 11.9% | activity, negative = inhibition [3] 8.3% | Potency [4] > 20.6 µM

CCOC(=O)c1c(C)n(C)c2ccc(O)c(S(=O)(=O)c3ccccc3)c12
inactive: activity change, negative = inhibition [1] -9.19% | activity change, negative = inhibition [2] 2.35% | activity, negative = inhibition [3] 11.2% | Potency [4] > 20.6 µM

O=C(NCCO)c1cccc2c1C(=O)c1ccccc1-2
inactive: activity change, negative = inhibition [1] 9.17% | activity change, negative = inhibition [2] 2.44% | activity, negative = inhibition [3] 10.7% | Potency [4] > 20.6 µM
